# What was measured:
# Assay in all cases: yeast three-hybrid, YBZ-1, SC-Leu-His + 0.5 mM 3-AT, 4 days
# Settings in all cases: tags: N-Gal4 AD-HA kept; label: inside an RPR1-promoter hybrid RNA with tandem MS2 sites; ssRNA
# [1] = target: PUM1 PUF domain R1-TWR (Homo sapiens, UniProt Q14671 828-1176, S863T;R864W;Q867R)
# Summary of the method: (§1)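 The interaction score is the log change in variant frequency from input to selection. Scores were computed in log2 with a pseudocount of 1 for absent variants, using Illumina sequencing of PCR-amplified repeat regions. The input came from four days on SC-Leu and the selection from four days on SC-Leu-His + 0.5 mM 3-AT. The cells were strain YBZ-1 (LexA–MS2 coat fusion, HIS3 reporter) co-expressing Pumilio-1 PUF domain libraries and matching RNA elements from a centromeric plasmid.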
# [2] = target: PUM1 PUF domain R3-VFG (Homo sapiens, UniProt Q14671 828-1176, C935V;R936F;Q939G)
# Summary of the method: as §1
# [3] = target: PUM1 PUF domain R5-HKK (Homo sapiens, UniProt Q14671 828-1176, C1007H;R1008K;Q1011K)
# Chain of PUM1 PUF domain R5-HKK (Q14671 828-1176 C1007H/R1008K/Q1011K): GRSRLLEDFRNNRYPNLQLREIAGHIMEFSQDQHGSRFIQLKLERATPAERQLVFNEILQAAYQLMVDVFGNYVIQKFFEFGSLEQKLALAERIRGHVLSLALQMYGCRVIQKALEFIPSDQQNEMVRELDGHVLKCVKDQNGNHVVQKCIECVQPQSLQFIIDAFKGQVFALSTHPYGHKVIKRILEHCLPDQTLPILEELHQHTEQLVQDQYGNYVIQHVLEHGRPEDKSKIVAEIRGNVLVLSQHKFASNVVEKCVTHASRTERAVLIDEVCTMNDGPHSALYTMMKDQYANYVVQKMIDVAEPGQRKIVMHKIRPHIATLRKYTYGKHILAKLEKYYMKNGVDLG
# Summary of the method: as §1
# [4] = target: PUM1 PUF domain R5-TRK (Homo sapiens, UniProt Q14671 828-1176, C1007T;Q1011K)
# Summary of the method: as §1
# [5] = target: PUM1 PUF domain R5-QQG (Homo sapiens, UniProt Q14671 828-1176, C1007Q;R1008Q;Q1011G)
# Summary of the method: as §1
# [6] = target: PUM1 PUF domain R5-DFR (Homo sapiens, UniProt Q14671 828-1176, C1007D;R1008F;Q1011R)
# Chain of PUM1 PUF domain R5-DFR (Q14671 828-1176 C1007D/R1008F/Q1011R): as the sequence (Q14671 828-1176 C1007H/R1008K/Q1011K) above, with H180D, K181F, K184R counted along it
# Summary of the method: as §1
# [7] = target: PUM1 PUF domain R3-CHG (Homo sapiens, UniProt Q14671 828-1176, R936H;Q939G)
# Summary of the method: as §1
# [8] = target: PUM1 PUF domain R8-KWG (Homo sapiens, UniProt Q14671 828-1176, N1122K;Y1123W;Q1126G)
# Summary of the method: as §1
# [9] = target: PUM1 PUF domain R8-CYN (Homo sapiens, UniProt Q14671 828-1176, N1122C;Q1126N)
# Chain of PUM1 PUF domain R8-CYN (Q14671 828-1176 N1122C/Q1126N): as the sequence (Q14671 828-1176 C1007H/R1008K/Q1011K) above, with H180C, K181R, K184Q, N295C, Q299N counted along it
# Summary of the method: as §1
# [10] = target: PUM1 PUF domain R5-PRF (Homo sapiens, UniProt Q14671 828-1176, C1007P;Q1011F)
# Summary of the method: as §1
sequence,measurement,setting,value
GGCUAGAACUAGUGGAUCCCCCGGCGCCCGGCGGCUCGAGCCCGGGUAAGUGUAAAUCGUCUGCAUGCCGCCGGGCGCCAUGCCUGCAGGUCGACUCUAGAAAACAUG,binding signal,[1],5.66 log2 enrichment (interaction score)
GGCUAGAACUAGUGGAUCCCCCGGCGCCCGGCGGCUCGAGCCCGGGUAAGUGUAAUUAGUCUGCAUGCCGCCGGGCGCCAUGCCUGCAGGUCGACUCUAGAAAACAUG,binding signal,[2],4.61 log2 enrichment (interaction score)
GGCUAGAACUAGUGGAUCCCCCGGCGCCCGGCGGCUCGAGCCCGGGUAAGUGUUAAUAGUCUGCAUGCCGCCGGGCGCCAUGCCUGCAGGUCGACUCUAGAAAACAUG,binding signal,[3],2.41 log2 enrichment (interaction score)
same,binding signal,[4],4.73 log2 enrichment (interaction score)
same,binding signal,[5],2.7 log2 enrichment (interaction score)
GGCUAGAACUAGUGGAUCCCCCGGCGCCCGGCGGCUCGAGCCCGGGUAAGUGUCAAUAGUCUGCAUGCCGCCGGGCGCCAUGCCUGCAGGUCGACUCUAGAAAACAUG,binding signal,[6],5.27 log2 enrichment (interaction score)
GGCUAGAACUAGUGGAUCCCCCGGCGCCCGGCGGCUCGAGCCCGGGUAAGUGUAAGUAGUCUGCAUGCCGCCGGGCGCCAUGCCUGCAGGUCGACUCUAGAAAACAUG,binding signal,[2],1.68 log2 enrichment (interaction score)
same,binding signal,[7],0.98 log2 enrichment (interaction score)
GGCUAGAACUAGUGGAUCCCCCGGCGCCCGGCGGCUCGAGCCCGGGUAAGCGUAAAUAGUCUGCAUGCCGCCGGGCGCCAUGCCUGCAGGUCGACUCUAGAAAACAUG,binding signal,[8],6.36 log2 enrichment (interaction score)
same,binding signal,[9],2.28 log2 enrichment (interaction score)
GGCUAGAACUAGUGGAUCCCCCGGCGCCCGGCGGCUCGAGCCCGGGUAAGUGUAAAUAGUCUGCAUGCCGCCGGGCGCCAUGCCUGCAGGUCGACUCUAGAAAACAUG,binding signal,[8],5.91 log2 enrichment (interaction score)
same,binding signal,[4],4.09 log2 enrichment (interaction score)
same,binding signal,[2],3.82 log2 enrichment (interaction score)
same,binding signal,[5],0.25 log2 enrichment (interaction score)
same,binding signal,[10],3.86 log2 enrichment (interaction score)
same,binding signal,[7],2.43 log2 enrichment (interaction score)
GGCUAGAACUAGUGGAUCCCCCGGCGCCCGGCGGCUCGAGCCCGGGUAAGUGUAAAUUGUCUGCAUGCCGCCGGGCGCCAUGCCUGCAGGUCGACUCUAGAAAACAUG,binding signal,[1],0.55 log2 enrichment (interaction score)
